Data on 31 compounds can be found in PubChem BioAssay (NCATS).

Results filed as inconclusive are left out. Calls of active or inactive are those of the source. The call rests on the fitted dose curve; in most records, active means well fitted inhibition curve with a large enough effect; inconclusive means small, poorly fitted or top-dose-only effect; inactive means flat fitted curve, though single readings scatter. Where a SMILES comes first, the peptide text is derived from it.
Potency means the concentration at half of the fitted maximal effect.

This assay relates to Zika virus NS2B-NS3 protease. Description: Primary screen GU AMC qHTS for Zika virus inhibitors (AID 1347154). Further: nearly all actives have a fitted effect of over 70% in size.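 On activity change, negative = inhibition: 0% = no-inhibitor control and -100% = no-enzyme control.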 The following applies: Zika NS2B-NS3 unlinked protease, AMC fluorogenic substrate; series mostly up to 54.1 µM; activity change, negative = inhibition: at the top concentration. Put shortly: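 Fluorogenic AMC-substrate cleavage by noncovalent NS2B-NS3 protease complex (25 nM, pH 8.0 Tris buffer with Tween 20) followed for 15 minutes at room temperature (~20% conversion). Percent inhibition from ex340/em450 signal change, fitted by 4-parameter Hill equation.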
With H-YGGFLRKYPK-OH, the activity change, negative = inhibition is 17.1% [at 6.83 µM] (inactive).

`C[C@H](NC(=O)[C@@H](N)Cc1ccc(O)cc1)C(=O)N[C@@H](Cc1ccccc1)C(=O)N[C@@H](Cc1ccccc1)C(N)=O` (H-YAFF-NH2): the activity change, negative = inhibition was 0.112% [at 6.83 µM] (inactive). As to `CC[C@H](C)[C@H](NC(=O)[C@H](CCCN=C(N)N)NC(=O)[C@H](CCCN=C(N)N)NC(=O)[C@H](CC(C)C)NC(=O)[C@H](Cc1ccccc1)NC(=O)CNC(=O)CNC(=O)[C@@H](N)Cc1ccc(O)cc1)C(=O)O`, the activity change, negative = inhibition was 10.8% [at 6.83 µM] (inactive). `Cc1[nH]c2ccc(Cl)cc2c1C1=CCNCC1`: the “activity change, negative = inhibition” value was 5.06% (inactive). Same read-out and setting: under `CCCCC/C=C\C=C\[C@H](CCCCCCCC(=O)O)OO` stands -1.43% [at 0.59 µM] (inactive). With `C=C1C([C@@H](O)C[C@H](C)C2O[C@@]3(CCCCO3)CC[C@H]2C)OC2CC[C@@]3(CC[C@@H](/C=C/[C@@H](C)C4CC(C)=C[C@]5(O4)O[C@H](C[C@@](C)(O)C(=O)O)CCC5O)O3)OC2[C@@H]1O` (stereo partly specified), the activity change, negative = inhibition is 0.872% [at 4.99 µM] (inactive). Regarding `O=C(O)C1CN(CP(=O)(O)O)CCN1` (stereo unspecified), the “activity change, negative = inhibition” value is 28.9% (inactive). Take `COc1ccc2c(c1O)-c1cc(O)cc3c1[C@@H](C2)N(C)CC3`: the Potency was 29.9 µM (active). Consider `COc1cccc2c1C13CC[N+]4(CC5CC5)CO[C@]1(CCC(=O)C3)C4C2`, for which the “activity change, negative = inhibition” value was 10.3% (inactive).

On to `CC(C)C[C@H](NC(=O)[C@H](Cc1ccccc1)NC(=O)CNC(=O)[C@H](CO)NC(=O)[C@@H](N)Cc1ccc(O)cc1)C(=O)N[C@H](C(=O)O)[C@H](C)O`, for which the activity change, negative = inhibition is 10.8% [at 6.83 µM] (inactive). For `Oc1ccc2c3c1O[C@H]1c4c(c5ccccc5n4Cc4ccccc4)C[C@]4(O)[C@H](C2)N(CC2CC2)CC[C@@]314`, the “activity change, negative = inhibition” value is 0.0189% (inactive). For `CCc1cccc(CC)c1NC1=NCCN1`, the “activity change, negative = inhibition” value is 2.09% (inactive). For `CC(C)(O)[C@H]1O[C@@H]2CC[C@]3(C)[C@@]4(C)c5[nH]c6ccccc6c5C[C@@H]4CC[C@]3(O)C2=CC1=O`, the “activity change, negative = inhibition” value was 0.708% (inactive). For the compound `CC(C)[C@H](NC(=O)[C@H](CCC(=O)O)NC(=O)[C@H](Cc1ccccc1)NC(=O)[C@H](C)NC(=O)[C@@H](N)Cc1ccc(O)cc1)C(=O)N[C@H](C(=O)NCC(N)=O)C(C)C`, the activity change, negative = inhibition is 2.64% [at 6.83 µM] (inactive).

Turning to `CCCN(C/C=C/I)C1CCc2ccc(O)cc2C1` (stereo unspecified), the “activity change, negative = inhibition” value was -19.2% (inactive).

For the compound `NCCCC[C@H](NC(=O)[C@H](Cc1ccccc1)NC(=O)[C@H](CCCN=C(N)N)NC(=O)[C@@H](N)Cc1ccc(O)cc1)C(N)=O`, the activity change, negative = inhibition is 9.11% [at 6.83 µM] (inactive).

On to `CC(C)C[C@H](NC(=O)[C@H](Cc1ccccc1)NC(=O)CNC(=O)[C@H](CS)N(C(=O)[C@@H](N)Cc1ccc(O)cc1)C(C)(C)C)C(=O)N([C@H](C(=O)O)[C@H](C)O)C(C)(C)C` (HELM PEPTIDE1{Y.[CC(C)(C)N([C@@H](CS)C(=O)[*:2])[*:1]].G.F.L.[C[C@H](O)[C@@H](C(=O)O)N(C(C)(C)C)[*:1]]}$$$$V2.0), for which the activity change, negative = inhibition was 12.2% [at 6.83 µM] (inactive). Take `CC1OC(=O)[C@@H](C(C)C)NC(=O)C(C(C)C)OC(=O)[C@H](C(C)C)NC(=O)C(C)OC(=O)[C@@H](C(C)C)NC(=O)C(C(C)C)OC(=O)[C@H](C(C)C)NC(=O)C(C)OC(=O)[C@@H](C(C)C)NC(=O)C(C(C)C)OC(=O)[C@H](C(C)C)NC1=O` (stereo partly specified): the “activity change, negative = inhibition” value is 12.9% (inactive). For the compound `CN(C(=O)Cc1ccc(Cl)c(Cl)c1)[C@H](CN1CCCC1)c1ccccc1`, the Potency result was “inactive”. Still for that read-out and setting: under `O=C(O)/C=C/CO` stands “inactive”. For the compound `CCCCCCC[n+]1ccc(-c2cc[n+](CCCCCCC)cc2)cc1`, the “activity change, negative = inhibition” value is 1.14% (inactive). `CN1[C@@H]2CC[C@H]1CC(OC(c1ccc(F)cc1)c1ccc(F)cc1)C2` (stereo partly specified): the “activity change, negative = inhibition” value is 10.2% (inactive). Take `CCCCC[C@@H](/C=C/C=C\CCCCCCCC(=O)O)OO`: the activity change, negative = inhibition is 3.22% [at 0.59 µM] (inactive).

As for `CC(C)[C@]1(O)[C@@H](OC(=O)c2ccc[nH]2)[C@@]2(O)[C@@]3(C)C[C@]4(O)O[C@@]5([C@H](O)[C@@H](C)CC[C@]35O)[C@@]2(O)C41C`, the “activity change, negative = inhibition” value was 15% (inactive).

As for `CC(N)(COP(=O)(O)Oc1ccccc1)C(=O)O` (stereo unspecified), the “activity change, negative = inhibition” value is 7.32% (inactive). Take `NCC(CS(=O)(=O)O)c1ccc(Cl)cc1` (stereo unspecified): the “activity change, negative = inhibition” value is 12.7% (inactive). The same measure, in the same setting: the result for `Cn1c2c(c3ccccc31)CCNCC2` reads -0.512% (inactive); that for `CCCCCCCCCCCCCCCCOC[C@@H](COP(=O)([O-])OCC[N+](C)(C)C)OC(C)=O`, 5.71% [at 6.83 µM] (inactive). For the compound `C[C@H](N)Cc1c[nH]c2ccc(OCc3cccs3)cc12`, the “activity change, negative = inhibition” value was 9.34% (inactive). For `COc1cc(OC2CCN(C(C)=O)CC2)ccc1C(=O)N1CCC(N2C(=O)OCc3ccccc32)CC1`, the “activity change, negative = inhibition” value is 13.9% (inactive). In the case of `CCOc1cncc(/C=C/CCNC)c1`, the “activity change, negative = inhibition” value was 11.4% (inactive).
